Composite z-score and z-score data for eleven compounds are collected here from PubChem BioAssay.

Active and inactive are the calls of the source.

Experiment [1] in a line: anti-His antibody binders, primary screen, artefact control for SMM control protein annotation, biochemical, small-molecule microarray, 635 nm fluorescence (AID 1128).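 Note: score merges feature fluorescence with signal-to-noise for each printed compound spot.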 Conditions: anti-His Alexa647 antibody binding, higher = more signal.
In experiment [2] the test system is Human papillomavirus type 1a E7 protein (residues 1-88). The experiment can be described thus: HPV1a E7 small-molecule binders, primary screen, biochemical, small-molecule microarray, residues 1-88, 635 nm (AID 1129). Conditions: small-molecule microarray binding, fluorescence 635 nm; higher = more signal.
Experiment [3] concerns the target Focal adhesion kinase 1 (Homo sapiens) (UniProt Q05397). As to the kind of experiment: small-molecule microarray binders of FAK, primary screen, biochemical, 635/667 nm fluorescence, BSA, DTT (AID 1130).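 Note: composite of spot emission at 667 nm and signal to noise over triplicate slides.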 Conditions: PTK2 binding, 635 nm fluorescence, higher = more signal.
Experiment [4] deals with Fibrinogen (Alexa647-labelled). As to the kind of experiment: fibrinogen binders on compound microarrays, profiling panel, artefact control for SMM control-protein annotation, biochemical, small-molecule microarray, 635/667 nm fluorescence (AID 1131).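 Note: z-score merges 667 nm fluorescence with per-spot signal-to-noise over triplicate slides.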 Conditions: fibrinogen-A647 binding fluorescence, higher = more signal.
For experiment [5], the target named is Follistatin (Homo sapiens) (UniProt P19883). The experiment can be described thus: follistatin binders on small-molecule microarrays, primary screen, biochemical, small-molecule microarray, 635/667 nm fluorescence (AID 1132). Conditions: FST binding, 635 nm fluorescence, higher = more signal.
In experiment [6] the target is Fibroblast growth factor 2 (Homo sapiens) (UniProt P09038). The experiment can be described thus: FGF2 binders on small-molecule microarrays, primary screen, biochemical, small-molecule microarray, 635/667 nm fluorescence (AID 1133). Conditions: small-molecule microarray binding, FGF2, fluorescence 635/667; higher = more signal.
Experiment [7] is described as follows: mitochondrial membrane potential change in A549 cells, profiling panel, cell-based, JC-1 fluorescence, basal, 24 h, 100 nL (AID 1138).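 Note: A549 lung adenocarcinoma cells under basal conditions with no added stimulus; test concentration not given here.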 Conditions: higher = more signal.
Experiment [8] deals with Lefty1. As to the kind of experiment: Lefty1 binders on small-molecule microarrays, primary screen, biochemical, small-molecule microarray, 635/667 nm fluorescence (AID 1139). Conditions: small-molecule microarray binding, fluorescence 635/667; higher = more signal.
The subject of experiment [9] is wheat germ agglutinin (Triticum aestivum), Alexa647-labelled. The experiment can be described thus: wheat germ agglutinin binders on compound microarrays, profiling panel, artefact control for SMM control-protein annotation, biochemical, small-molecule microarray, 635/667 nm fluorescence (AID 1140).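 Note: score merges 667 nm feature emission with signal to noise over triplicate slides.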 Conditions: WGA-A647 binding, 635 nm fluorescence, higher = more signal.

The target of experiment [10] is Luciferin 4-monooxygenase (Photinus pyralis) (UniProt P08659). The experiment can be described thus: firefly luciferase enzyme inhibitors, primary screen, biochemical, luminescence, purified enzyme, 2006 set (AID 1141).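 Note: cell-free assay with purified firefly luciferase at 100 ng per well in PBS; test concentration not given here.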 Conditions: SteadyGlo luminescence, 30 min, higher = more signal, called active from +8 up or from −8 down.
Sequence of Luciferin 4-monooxygenase (Photinus pyralis) (P08659 whole entry, looked up): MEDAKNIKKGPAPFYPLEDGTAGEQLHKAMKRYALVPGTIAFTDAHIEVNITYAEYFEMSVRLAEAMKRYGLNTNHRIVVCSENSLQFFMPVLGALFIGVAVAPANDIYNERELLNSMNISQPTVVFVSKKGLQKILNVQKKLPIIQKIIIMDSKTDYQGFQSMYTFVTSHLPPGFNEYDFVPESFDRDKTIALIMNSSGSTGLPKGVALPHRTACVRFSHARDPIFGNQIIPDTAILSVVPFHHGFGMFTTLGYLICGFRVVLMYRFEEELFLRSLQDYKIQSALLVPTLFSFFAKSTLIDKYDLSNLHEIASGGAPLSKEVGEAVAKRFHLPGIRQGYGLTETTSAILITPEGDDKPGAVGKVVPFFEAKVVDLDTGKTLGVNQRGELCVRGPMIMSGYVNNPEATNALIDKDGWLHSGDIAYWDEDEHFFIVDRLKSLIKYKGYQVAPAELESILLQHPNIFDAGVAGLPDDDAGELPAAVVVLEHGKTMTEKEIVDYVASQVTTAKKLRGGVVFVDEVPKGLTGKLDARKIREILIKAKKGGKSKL

Sequence of Fibroblast growth factor 2 (Homo sapiens) (P09038 whole entry, looked up): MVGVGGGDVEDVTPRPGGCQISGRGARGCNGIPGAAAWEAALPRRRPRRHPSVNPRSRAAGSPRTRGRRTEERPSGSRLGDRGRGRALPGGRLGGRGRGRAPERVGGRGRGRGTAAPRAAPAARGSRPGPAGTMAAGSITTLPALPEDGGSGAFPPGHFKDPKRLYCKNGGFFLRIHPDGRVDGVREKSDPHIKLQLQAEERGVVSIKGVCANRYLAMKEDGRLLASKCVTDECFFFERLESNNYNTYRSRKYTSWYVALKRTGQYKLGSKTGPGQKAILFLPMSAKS
Sequence of Focal adhesion kinase 1 (Homo sapiens) (Q05397 whole entry, looked up): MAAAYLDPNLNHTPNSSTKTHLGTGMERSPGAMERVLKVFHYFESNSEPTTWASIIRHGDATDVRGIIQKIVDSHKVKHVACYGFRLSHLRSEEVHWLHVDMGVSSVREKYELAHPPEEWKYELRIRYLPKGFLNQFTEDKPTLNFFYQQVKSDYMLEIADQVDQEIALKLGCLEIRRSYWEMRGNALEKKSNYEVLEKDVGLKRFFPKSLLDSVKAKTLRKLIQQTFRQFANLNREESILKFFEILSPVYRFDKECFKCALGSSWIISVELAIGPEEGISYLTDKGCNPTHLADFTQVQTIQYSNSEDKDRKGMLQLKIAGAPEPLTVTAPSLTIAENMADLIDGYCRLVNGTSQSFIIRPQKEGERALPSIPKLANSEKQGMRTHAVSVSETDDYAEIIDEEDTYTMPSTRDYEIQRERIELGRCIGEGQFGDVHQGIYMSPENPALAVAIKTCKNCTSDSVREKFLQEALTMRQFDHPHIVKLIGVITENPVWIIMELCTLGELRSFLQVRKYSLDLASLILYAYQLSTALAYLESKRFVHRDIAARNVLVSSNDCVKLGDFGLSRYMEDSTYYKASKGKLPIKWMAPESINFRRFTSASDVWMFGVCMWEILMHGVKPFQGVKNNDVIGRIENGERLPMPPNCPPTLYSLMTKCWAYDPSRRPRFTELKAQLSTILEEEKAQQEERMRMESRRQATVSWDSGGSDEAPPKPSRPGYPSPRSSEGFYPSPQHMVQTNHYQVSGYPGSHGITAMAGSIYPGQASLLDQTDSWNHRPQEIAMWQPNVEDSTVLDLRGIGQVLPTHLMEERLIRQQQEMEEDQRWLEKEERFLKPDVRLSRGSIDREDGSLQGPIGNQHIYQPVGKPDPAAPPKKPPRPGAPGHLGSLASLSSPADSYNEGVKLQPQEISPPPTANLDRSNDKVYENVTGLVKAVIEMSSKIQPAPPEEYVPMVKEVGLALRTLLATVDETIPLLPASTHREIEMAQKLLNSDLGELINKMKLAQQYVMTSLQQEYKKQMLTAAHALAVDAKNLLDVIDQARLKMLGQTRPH
Sequence of Follistatin (Homo sapiens) (P19883 whole entry, looked up): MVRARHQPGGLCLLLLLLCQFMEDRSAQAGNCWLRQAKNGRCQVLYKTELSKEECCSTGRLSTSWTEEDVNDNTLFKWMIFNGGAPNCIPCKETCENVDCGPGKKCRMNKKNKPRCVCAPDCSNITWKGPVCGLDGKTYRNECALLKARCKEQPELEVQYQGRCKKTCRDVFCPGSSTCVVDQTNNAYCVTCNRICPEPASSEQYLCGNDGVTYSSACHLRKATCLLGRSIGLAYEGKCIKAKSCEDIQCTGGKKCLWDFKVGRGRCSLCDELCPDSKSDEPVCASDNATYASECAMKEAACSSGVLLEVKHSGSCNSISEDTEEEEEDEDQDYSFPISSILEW

On to `C=CCOC(=O)[C@H]1[C@@H]2C(=O)O[C@@H](c3ccccc3)[C@@H](c3ccccc3)N2[C@@H](c2ccc(OCCOC(=O)[C@@H]3C[C@@H]4C(=O)N[C@@H](Cc5ccccc5)C(=O)N4[C@@H]3c3ccc(O)cc3)cc2)[C@]12C(=O)Nc1ccc(I)cc12`, for which the composite z-score in experiment [1] is 1.15; in experiment [2] it was 1.15; in experiment [3], 0.307; in [4], -0.0558; in experiment [5] it was 1.4; in experiment [6], 1.25. In addition, the composite z-score was determined as 0.924 in [8] and 0.0495 in experiment [9]. In addition, the z-score was -1.28 in [7] and -0.409 (inactive) in [10].

For the compound `COc1ccc([Si](C)(C)[C@H]2[C@H](CC(=O)N(CCO)Cc3ccccc3)O[C@@]3(C(=O)N(c4ccccc4)c4ccccc43)[C@@H]2C)cc1`, the composite z-score amounted to 1.2 in [1]; 1.11 in experiment [2]; 0.207 in experiment [3]; 0.743 in [4]; 1.1 in experiment [5]; 0.679 in experiment [6]. Besides, the composite z-score worked out at 0.83 in experiment [8] and 0.135 in experiment [9]. Besides, the z-score in [7] was -0.23; in [10], -0.429 (inactive).

For `COCCOC(=O)N1C(=O)[C@@]2(c3cc(C#CCCO)ccc31)[C@H](C(=O)N1CCN(c3ncccn3)CC1)[C@H]1C(=O)O[C@H](c3ccccc3)[C@H](c3ccccc3)N1[C@@H]2c1ccc(OCCO)cc1`, the composite z-score in [1] is 1.12; in experiment [2] it was 1.23; in experiment [3] it was -0.293; in experiment [4] it was 0.972; in [5], 1.21; in [6] it was 1.29. Besides, the composite z-score was found to be 0.92 in experiment [8] and 1.02 in experiment [9]. Further, the z-score was -1.28 in experiment [7] and -0.21 (inactive) in experiment [10].

On to `Cc1c(NC(=O)/C(C#N)=C/C=C/c2ccc([N+](=O)[O-])cc2)c(=O)n(-c2ccccc2)n1C`, for which the composite z-score was 2.04 in experiment [1]; 1.18 in experiment [2]; -0.0384 in [3]; 1.02 in [4]; 1.06 in experiment [5]; 1.11 in experiment [6]. In addition, the composite z-score in experiment [8] worked out at 0.78; in experiment [9] it was 0.685. Also, the figures for the z-score in [7] and in experiment [10] were 0.138 and -4.99 (inactive), respectively.

On to `CC(C)(C)OC(=O)CC[C@]1(C(N)=O)N=C(c2ccc(OCCCO)cc2)O[C@H]1c1ccccc1N=[N+]=[N-]`, for which the composite z-score was determined as 2.8 in [1]; 0.977 in experiment [2]; 0.178 in experiment [3]; 0.746 in experiment [4]; 1.2 in experiment [5]; 0.38 in experiment [6]. The composite z-score in [8] is -0.512; in experiment [9] it was 1.1. The z-score in experiment [7] was -0.12; in [10] it was -8.33 (active).

Consider `COC(=O)C(CC#Cc1ccc2c(c1)[C@]1(C(=O)N2)[C@H](C(N)=O)[C@H]2C(=O)O[C@H](c3ccccc3)[C@H](c3ccccc3)N2[C@@H]1c1ccccc1OCCO)C(=O)OC`, for which the composite z-score turned out to be 1.25 in [1]; 1.22 in [2]; 0.474 in [3]; 0.591 in experiment [4]; 0.917 in experiment [5]; 0.535 in experiment [6]. For the same compound, the composite z-score in [8] is 0.607; in experiment [9] it was 0.775. Also, the figures for the z-score in experiment [7] and in [10] were -1.05 and -0.638 (inactive), respectively.

With `CCCCC(=C=CC[C@H](O)c1cccc(OCCO)c1)C[C@H](O)c1cc(Cl)cc(Cl)c1O`, the composite z-score in [1] is 0.172; in [2], 0.559; in [3], -0.0043; in experiment [4], 0.489; in experiment [5], 1.11; in [6] it was 0.272. Also, the composite z-score turned out to be 1.46 in experiment [8] and 0.749 in experiment [9]. Besides, the values for the z-score in experiment [7] and in [10] were 0.691 and -0.677 (inactive), respectively.

Consider `Cc1ccc(S[C@]2(C(=O)NC(C)C)CC(=O)N(Cc3ccccc3)[C@@H]2c2ccc(CO)cc2I)cc1`, for which the composite z-score was -1.01 in [1]; -0.781 in experiment [2]; -0.0673 in [3]; -0.771 in [4]; -1.35 in experiment [5]; -0.409 in experiment [6]. Besides, the figures for the composite z-score in experiment [8] and in experiment [9] were -1.64 and -1.09, respectively. Also, the z-score in [7] is 1.32; in experiment [10], -0.629 (inactive).

For `COc1ccc(CCNC(=O)[C@@H]2c3ccccc3C(=O)N(C(C)C)[C@H]2c2ccc(CO)cc2)cc1`, the composite z-score is -1.32 in experiment [1]; -0.878 in experiment [2]; -0.736 in [3]; -1.3 in experiment [4]; -1.27 in [5]; -0.934 in [6]. The composite z-score was -2.21 in [8] and -1.74 in experiment [9]. Besides, the z-score in [7] was 2.71; in [10], -0.897 (inactive).

In the case of `CCCC[C@@H](O)C1=C(C)Cn2c(=O)n(-c3ccccc3)c(=O)n2[C@H]1CO`, the composite z-score is -0.237 in experiment [1]; -0.432 in [2]; -0.137 in experiment [3]; -0.926 in experiment [4]; -0.355 in experiment [5]; 0.0632 in experiment [6]. Also, the composite z-score in [8] was 0.0378; in experiment [9], 0.502. In addition, the z-score was 2.01 in [7] and -1.32 (inactive) in experiment [10].

In the case of `C=CC[C@]1(C(=O)NCC(O)CO)N=C(c2ccc(OCCCO)cc2)O[C@H]1c1ccccc1CN=[N+]=[N-]` (stereo not given in full), the composite z-score in experiment [1] is 2.81; in [2], 1.22; in experiment [3] it was -0.209; in experiment [4], -0.204; in experiment [5], 0.875; in experiment [6], 0.785. Moreover, the composite z-score in [8] is -0.0497; in [9] it was 0.502. Also, the figures for the z-score in experiment [7] and in experiment [10] were 0.895 and -0.154 (inactive), respectively.
